This passage reports Percent Effect results from ChEMBL document CHEMBL3988442, “University of Dundee, Small-Polar-MMV Screening Library” (2021).

For part of these data: Potency and affinity values are given separately.

Parameters in all cases: scale not given: direction of the effect not stated beside the values
In test [1] the target is Protein translocase subunit SecA (Escherichia coli (strain K12)) (UniProt P10408). The test can be described thus: Assay to Identify E. coli SecA ATPase Inhibitors. In kind it is functional. The settings on record: 30 µM.
Chain of Protein translocase subunit SecA (Escherichia coli (strain K12)) (P10408 whole entry): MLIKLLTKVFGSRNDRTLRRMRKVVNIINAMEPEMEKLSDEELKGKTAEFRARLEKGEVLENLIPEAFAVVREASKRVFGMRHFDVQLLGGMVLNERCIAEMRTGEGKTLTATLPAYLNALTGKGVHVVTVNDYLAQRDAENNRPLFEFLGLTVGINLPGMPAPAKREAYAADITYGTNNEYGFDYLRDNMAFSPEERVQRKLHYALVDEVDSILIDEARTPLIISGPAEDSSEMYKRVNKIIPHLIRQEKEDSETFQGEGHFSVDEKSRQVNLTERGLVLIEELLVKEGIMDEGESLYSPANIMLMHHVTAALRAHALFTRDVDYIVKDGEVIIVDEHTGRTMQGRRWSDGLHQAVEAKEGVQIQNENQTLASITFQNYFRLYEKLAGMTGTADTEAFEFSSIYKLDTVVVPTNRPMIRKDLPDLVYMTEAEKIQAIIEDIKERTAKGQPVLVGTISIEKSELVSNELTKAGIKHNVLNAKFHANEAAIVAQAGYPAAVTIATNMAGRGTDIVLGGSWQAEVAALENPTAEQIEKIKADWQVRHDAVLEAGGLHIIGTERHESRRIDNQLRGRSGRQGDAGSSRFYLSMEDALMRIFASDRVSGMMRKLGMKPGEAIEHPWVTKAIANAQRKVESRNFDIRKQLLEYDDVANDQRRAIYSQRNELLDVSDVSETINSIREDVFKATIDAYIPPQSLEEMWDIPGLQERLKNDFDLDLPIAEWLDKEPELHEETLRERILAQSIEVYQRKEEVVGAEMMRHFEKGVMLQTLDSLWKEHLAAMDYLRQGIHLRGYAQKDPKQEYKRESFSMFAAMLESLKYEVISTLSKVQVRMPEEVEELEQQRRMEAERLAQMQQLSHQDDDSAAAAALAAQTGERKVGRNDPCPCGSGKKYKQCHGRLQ
The target of test [2] is T1, Ubiquitin-activating enzyme e1, putative (Leishmania donovani (strain BPK282A1)) (UniProt E9BSI1).
T1 sequence (whole entry): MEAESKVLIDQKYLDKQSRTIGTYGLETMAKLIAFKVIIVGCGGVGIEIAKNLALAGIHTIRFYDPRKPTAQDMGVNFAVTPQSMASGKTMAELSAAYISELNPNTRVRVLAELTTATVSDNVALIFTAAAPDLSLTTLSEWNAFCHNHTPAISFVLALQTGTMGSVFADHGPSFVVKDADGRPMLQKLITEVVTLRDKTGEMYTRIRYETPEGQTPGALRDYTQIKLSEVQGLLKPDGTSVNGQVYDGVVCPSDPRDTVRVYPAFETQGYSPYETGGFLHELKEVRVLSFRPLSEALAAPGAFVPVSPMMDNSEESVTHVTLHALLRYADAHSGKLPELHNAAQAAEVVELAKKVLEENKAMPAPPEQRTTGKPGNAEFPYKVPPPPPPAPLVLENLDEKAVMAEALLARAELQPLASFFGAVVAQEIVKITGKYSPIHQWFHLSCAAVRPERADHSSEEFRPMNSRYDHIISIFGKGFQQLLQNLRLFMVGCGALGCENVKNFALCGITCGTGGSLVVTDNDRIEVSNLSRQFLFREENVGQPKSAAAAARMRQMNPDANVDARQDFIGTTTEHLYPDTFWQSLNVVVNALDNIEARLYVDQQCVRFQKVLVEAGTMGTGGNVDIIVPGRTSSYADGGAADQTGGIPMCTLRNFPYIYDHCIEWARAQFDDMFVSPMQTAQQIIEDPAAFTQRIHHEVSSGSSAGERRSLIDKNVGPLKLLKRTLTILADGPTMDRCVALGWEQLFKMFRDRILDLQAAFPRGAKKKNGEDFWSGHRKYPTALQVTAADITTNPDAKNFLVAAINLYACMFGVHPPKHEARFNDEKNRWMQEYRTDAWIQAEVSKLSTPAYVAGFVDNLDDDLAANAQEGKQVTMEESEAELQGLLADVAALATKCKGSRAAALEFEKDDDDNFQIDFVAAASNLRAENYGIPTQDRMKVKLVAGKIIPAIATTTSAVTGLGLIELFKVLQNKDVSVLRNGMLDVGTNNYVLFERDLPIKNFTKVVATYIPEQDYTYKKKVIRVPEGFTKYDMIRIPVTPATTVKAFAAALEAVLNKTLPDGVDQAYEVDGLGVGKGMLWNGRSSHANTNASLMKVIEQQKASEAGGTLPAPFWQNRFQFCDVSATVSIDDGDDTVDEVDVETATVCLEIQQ
The test can be described thus: Leishmania donovani Ubiquitin Activating Enzyme (LdE1). In kind it is functional. The settings on record: 30 µM.

Test [3] has as its target Sialic acid-binding Ig-like lectin 9 (Homo sapiens) (UniProt Q9Y336). Description: Hs-Siglec9 ALPHAscreen SOP 20170721. The settings on record: 10 µM. (In general: Alpha assays give light when donor and acceptor beads are brought close together.)
The subject of the next test is Trypanosoma cruzi. Description: Trypanosoma cruzi phosphomannomutase and mannose-1-phosphate guanylyltransferase assay. The settings on record: 10 µM. In kind it is functional.
Test [4] concerns the target T2, Arginase-2, mitochondrial (Homo sapiens) (UniProt P78540).
T2 sequence (whole entry): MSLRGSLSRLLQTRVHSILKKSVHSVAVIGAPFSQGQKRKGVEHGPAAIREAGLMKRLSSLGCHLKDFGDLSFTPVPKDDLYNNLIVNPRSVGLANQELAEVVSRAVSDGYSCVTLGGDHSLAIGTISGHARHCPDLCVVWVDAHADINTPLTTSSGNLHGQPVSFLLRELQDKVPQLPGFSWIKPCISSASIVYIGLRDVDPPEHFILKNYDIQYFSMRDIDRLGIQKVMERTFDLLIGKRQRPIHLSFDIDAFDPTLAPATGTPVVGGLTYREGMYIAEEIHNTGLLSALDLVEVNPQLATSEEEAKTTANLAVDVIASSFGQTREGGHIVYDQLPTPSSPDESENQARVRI
The test can be described thus: in vitro enzyme assay to detect the production of urea directly proportional to the activity of Arginase II. Also: in the data most compounds retested in dose-response had high values. The settings on record: 33.3 µM. In kind it is functional.

Test [5] addresses T3, Proteasome subunit beta (Trypanosoma cruzi) (UniProt O96673).
T3 sequence (whole entry): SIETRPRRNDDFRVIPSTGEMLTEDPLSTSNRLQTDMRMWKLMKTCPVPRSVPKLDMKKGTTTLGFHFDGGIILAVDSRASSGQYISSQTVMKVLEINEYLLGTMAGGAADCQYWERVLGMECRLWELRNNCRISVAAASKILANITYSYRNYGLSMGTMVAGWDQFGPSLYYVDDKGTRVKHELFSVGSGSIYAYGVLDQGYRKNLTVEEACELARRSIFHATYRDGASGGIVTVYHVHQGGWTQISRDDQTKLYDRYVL
The test can be described thus: Trypanosoma cruzi proteasome chymotrypsin-like activity (TcProtChymo) assay. Also: in the data most compounds retested in dose-response had high values. The settings on record: 9.37 µM. In kind it is functional.

The species named for another test is Homo sapiens. The test can be described thus: To identify inhibition of the IFN signalling (Jak-Stat) pathway via expression of an eGFP reporter gene under the control of an IFN-stimulated response element (ISRE) containing MxA promoter. In kind it is functional. The settings on record: 30 µM. Background: Reporter assays use an easily measured gene product as a stand-in for the process of interest.

The target of test [6] is T4, Tyrosyl-tRNA synthetase, putative (Trypanosoma cruzi (strain CL Brener)) (UniProt Q4DSP6).
T4 sequence (whole entry): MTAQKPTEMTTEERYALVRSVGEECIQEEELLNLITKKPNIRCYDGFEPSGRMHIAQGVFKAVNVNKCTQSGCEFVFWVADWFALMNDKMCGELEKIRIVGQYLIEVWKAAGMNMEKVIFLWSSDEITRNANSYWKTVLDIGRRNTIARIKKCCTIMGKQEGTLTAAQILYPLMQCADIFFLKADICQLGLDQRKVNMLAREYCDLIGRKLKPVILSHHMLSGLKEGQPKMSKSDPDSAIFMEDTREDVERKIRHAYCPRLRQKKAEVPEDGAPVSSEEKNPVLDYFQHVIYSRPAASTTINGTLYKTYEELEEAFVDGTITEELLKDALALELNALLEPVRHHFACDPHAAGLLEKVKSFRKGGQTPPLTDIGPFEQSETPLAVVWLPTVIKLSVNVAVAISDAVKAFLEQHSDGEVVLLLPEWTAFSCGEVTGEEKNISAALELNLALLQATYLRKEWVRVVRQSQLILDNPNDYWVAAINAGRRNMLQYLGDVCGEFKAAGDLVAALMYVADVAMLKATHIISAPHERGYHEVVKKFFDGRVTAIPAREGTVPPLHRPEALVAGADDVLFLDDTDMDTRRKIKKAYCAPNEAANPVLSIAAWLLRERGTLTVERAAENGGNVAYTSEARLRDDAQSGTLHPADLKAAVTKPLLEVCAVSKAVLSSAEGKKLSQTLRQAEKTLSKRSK
Description: Trypanosoma cruzi tyrosyl tRNA synthetase (TcYRS) _High Tyrosine SOP. Also: in the data most compounds retested in dose-response had high values. In kind it is functional. The settings on record: 30 µM.

Test [7] deals with T4, Tyrosyl-tRNA synthetase, putative (Trypanosoma cruzi (strain CL Brener)). The test can be described thus: Trypanosoma cruzi tyrosyl tRNA synthetase (TcYRS) SOP. The settings on record: 30 µM. In kind it is functional.
In test [8] the target is Chromo domain-containing protein 1 (Saccharomyces cerevisiae (strain ATCC 204508 / S288c) (Baker's yeast)) (UniProt P32657). Description: ScCHD-1 Enzyme Inhibition Assay. Also: in the data most compounds retested in dose-response had high values. In kind it is functional. The settings on record: 30 µM.
Chain of Chromo domain-containing protein 1 (Saccharomyces cerevisiae (strain ATCC 204508 / S288c) (Baker's yeast)) (P32657 whole entry, the tested form may be a part): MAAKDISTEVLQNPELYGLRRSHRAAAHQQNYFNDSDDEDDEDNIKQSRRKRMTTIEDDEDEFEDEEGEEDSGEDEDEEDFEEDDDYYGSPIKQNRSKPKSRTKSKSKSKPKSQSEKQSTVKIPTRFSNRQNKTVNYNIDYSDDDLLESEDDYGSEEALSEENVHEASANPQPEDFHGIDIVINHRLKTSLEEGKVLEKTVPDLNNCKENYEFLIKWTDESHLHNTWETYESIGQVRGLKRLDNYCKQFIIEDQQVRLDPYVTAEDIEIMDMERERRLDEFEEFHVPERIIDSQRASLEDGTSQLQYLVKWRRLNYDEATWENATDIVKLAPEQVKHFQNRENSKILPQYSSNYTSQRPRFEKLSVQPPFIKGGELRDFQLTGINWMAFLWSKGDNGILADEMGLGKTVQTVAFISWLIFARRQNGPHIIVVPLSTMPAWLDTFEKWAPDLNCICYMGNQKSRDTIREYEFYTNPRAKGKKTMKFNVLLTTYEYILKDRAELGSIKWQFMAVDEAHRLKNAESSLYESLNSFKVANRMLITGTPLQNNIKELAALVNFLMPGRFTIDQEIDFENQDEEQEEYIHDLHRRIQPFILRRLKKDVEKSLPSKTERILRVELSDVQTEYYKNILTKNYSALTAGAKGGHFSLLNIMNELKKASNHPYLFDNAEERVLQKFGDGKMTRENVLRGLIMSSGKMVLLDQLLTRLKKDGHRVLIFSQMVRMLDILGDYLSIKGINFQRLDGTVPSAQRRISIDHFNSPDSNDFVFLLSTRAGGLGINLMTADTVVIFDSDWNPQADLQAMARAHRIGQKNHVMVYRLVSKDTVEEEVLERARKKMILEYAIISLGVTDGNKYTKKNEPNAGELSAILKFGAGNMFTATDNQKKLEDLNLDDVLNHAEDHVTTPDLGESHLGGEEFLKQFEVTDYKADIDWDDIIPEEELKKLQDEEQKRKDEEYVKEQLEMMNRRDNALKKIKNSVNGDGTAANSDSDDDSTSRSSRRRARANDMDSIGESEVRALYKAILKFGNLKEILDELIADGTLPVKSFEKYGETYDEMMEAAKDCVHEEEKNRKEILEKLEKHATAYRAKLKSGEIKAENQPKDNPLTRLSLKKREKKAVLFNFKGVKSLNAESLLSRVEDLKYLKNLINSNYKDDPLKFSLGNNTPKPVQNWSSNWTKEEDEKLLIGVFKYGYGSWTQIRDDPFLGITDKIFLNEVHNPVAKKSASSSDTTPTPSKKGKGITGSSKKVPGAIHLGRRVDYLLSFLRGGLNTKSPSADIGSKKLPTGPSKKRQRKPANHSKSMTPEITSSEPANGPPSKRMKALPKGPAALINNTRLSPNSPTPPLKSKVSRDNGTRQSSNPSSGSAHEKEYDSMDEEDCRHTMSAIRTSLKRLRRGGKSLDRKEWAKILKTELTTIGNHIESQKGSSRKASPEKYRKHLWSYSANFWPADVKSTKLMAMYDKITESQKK

Chain of Sialic acid-binding Ig-like lectin 9 (Homo sapiens) (Q9Y336 whole entry): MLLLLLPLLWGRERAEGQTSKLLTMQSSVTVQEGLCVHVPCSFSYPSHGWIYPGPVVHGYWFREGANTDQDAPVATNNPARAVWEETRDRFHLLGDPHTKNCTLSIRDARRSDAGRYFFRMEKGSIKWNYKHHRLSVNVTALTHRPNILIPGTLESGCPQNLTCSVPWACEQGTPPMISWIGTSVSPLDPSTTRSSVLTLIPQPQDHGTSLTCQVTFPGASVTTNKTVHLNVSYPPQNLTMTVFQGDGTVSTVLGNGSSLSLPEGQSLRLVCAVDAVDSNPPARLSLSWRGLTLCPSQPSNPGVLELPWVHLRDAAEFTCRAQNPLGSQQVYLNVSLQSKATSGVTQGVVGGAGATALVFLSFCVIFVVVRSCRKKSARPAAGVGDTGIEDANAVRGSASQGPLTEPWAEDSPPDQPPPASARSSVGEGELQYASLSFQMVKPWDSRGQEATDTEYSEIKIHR

On to `CCc1nc(C2CCCN2CCCS(=O)(=O)c2ccccc2)no1` (stereo not given), for which the Percent Effect was -2.94% in [1]; 15.4% in [2]; -14.9% in [3]; 2.16% with Trypanosoma cruzi; 0.41% in test [4]; 13.1% in test [5]. Also, the Percent Effect in the test listed under Homo sapiens was 6.1%; in test [6] it was 4.31%; in test [7], 22.9%; in [8], -3.94%.
On to `Cn1cc(N2CC3(COCCN(Cc4ccsc4)C3)OCC2=O)cn1` (stereo not given), for which the Percent Effect was -9.04% in test [1]; -1.3% in [2]; 10.7% in [3]; -1.46% in the test with Trypanosoma cruzi; 0.405% in [4]; 2.21% in test [5]. Besides, the Percent Effect in the test listed under Homo sapiens was 6.9%; in [6], 4.74%; in test [7], -5.13%; in [8] it was 2.44%.
On to `Cn1cc(CN2CCC3(CCCN3S(C)(=O)=O)CC2)cn1`, for which the Percent Effect in test [1] is -3.77%; in [2], -1.3%; in test [3], -1.55%; in the test with Trypanosoma cruzi, -5.36%; in test [4], -0.81%; in [5], 1.15%. The Percent Effect in the test listed under Homo sapiens was 1.96%; in test [6], -2.63%; in test [7], -25.6%; in test [8] it was -1.37%.
With `CC(NC(=O)N1CCC(OCc2ccccc2)CC1)c1nncn1C` (stereo not given), the Percent Effect was -3.83% in test [1]; 5.33% in test [2]; -0.332% in test [3]; 7.63% in the test on Trypanosoma cruzi; 1.33% in test [4]; 14.8% in [5]. The Percent Effect is 15.6% in the test filed under Homo sapiens, 2.63% in test [6], 12.8% in test [7] and -8.27% in [8].
Consider `CCS(=O)(=O)N1C[C@@H](OCc2cccnc2)[C@H]2OCCC[C@H]21`, for which the Percent Effect in test [1] was -10.2%; in test [2] it was 1.3%; in [3] it was 6.61%; with Trypanosoma cruzi it was -4.58%; in test [4] it was -3.64%; in test [5] it was 7.68%. Further, the Percent Effect in the test listed under Homo sapiens was determined as 9%; in test [6], 4.74%; in test [7], 7.69%; in test [8], 0.0373%.
`CC(C)c1ncncc1C(=O)NCCN1CCCS1(=O)=O`: the Percent Effect in [1] is -3.82%; in test [2] it was 5.13%; in test [3], -1.57%; in the test with Trypanosoma cruzi, 7.98%; in test [4] it was 3.69%; in [5], 3.5%. In addition, the Percent Effect in the test listed under Homo sapiens is 1.77%; in test [6], 1.44%; in test [7], 10.8%; in test [8], 1.18%.
As for `CCN1C(=O)CCCC12CCCN(C(=O)c1conc1C)C2` (stereo not given), the Percent Effect was -1.85% in test [1]; 3.9% in test [2]; -5.23% in test [3]; -3.75% with Trypanosoma cruzi; -0.457% in test [4]; 5.75% in test [5]. The Percent Effect is 14% in the test filed under Homo sapiens, -4.83% in test [6], -5% in test [7] and -2.52% in test [8].
For the compound `COCC(=O)N1CC[C@@H](N2CCOCC2)[C@@H]1Cc1ccccc1`, the Percent Effect in [1] was -3.93%; in test [2], 14.3%; in test [3] it was -1.41%; in the test on Trypanosoma cruzi, 0.0974%; in test [4], 13.8%; in test [5], 22%. Further, the Percent Effect in the test filed under Homo sapiens is -2.33%; in test [6] it was 17.4%; in test [7], 15.4%; in test [8], 2.12%.
As to `COCc1ncc(CN2CCC(Oc3ccccc3OC)CC2)cn1`, the Percent Effect in [1] was -4.09%; in test [2], 2.7%; in test [3], 1.93%; with Trypanosoma cruzi, -3.59%; in test [4], 3.85%; in [5] it was 9.59%. In addition, the Percent Effect in the test listed under Homo sapiens is 1.55%; in [6], 5.85%; in test [7], 14.6%; in [8], -3.8%.
As to `COc1ccccc1OCC(=O)NS(=O)(=O)c1ccccc1Br`, the Percent Effect in test [1] was -3.71%; in [2], 13%; in test [3], 10.4%; in the test on Trypanosoma cruzi, 5.78%; in test [4], 5.12%; in test [5], 3.51%. Moreover, the Percent Effect was 4.3% in the test listed under Homo sapiens, 0% in test [6], 16.5% in [7] and -9.19% in test [8].
`c1cnc(N2CCC3(CCN(CC4CC4)CC3)CC2)nc1`: the Percent Effect in test [1] is -6.61%; in test [2] it was 3.9%; in [3], -1.99%; in the test with Trypanosoma cruzi, -2.82%; in test [4], -5.67%; in test [5], 6.09%. The Percent Effect in the test filed under Homo sapiens is -6.66%; in test [6] it was 5.79%; in test [7], 12.8%; in [8], -1.89%.
For the compound `Cn1cc(CN2C[C@@H]3COC[C@]3(CNC(=O)c3ccsc3)C2)cn1`, the Percent Effect in [1] is -3%; in test [2], -1.3%; in [3], 16.9%; in the test with Trypanosoma cruzi it was -3.6%; in test [4], -5.26%; in [5], 9.27%. In addition, the Percent Effect was -6.13% in the test listed under Homo sapiens, -1.58% in [6], 0% in [7] and -2.4% in test [8].
